These results are taken from PubChem BioAssay (NCI).

SMILES strings stand for the structures. This is part of a sample that, as a whole, favours compounds with a hit. Of some 83,000 tested, about 20% had one in any assay.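 A percent growth of 40 corresponds to 60% growth inhibition; 0 means no net growth; -100 means all cells died. Active threshold: below 10.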 Values without a mark were called inactive. Activity calls are given as the source filed them.

This assay relates to A549/ATCC NSCLC. Put plainly: NCI-60 one-dose screen, 48 h (100 = growth as untreated, 0 = no growth, -100 = all killed). The note with it: 10 µM unless noted. Here is the method:
Growth inhibition of the A549/ATCC human Non-Small Cell Lung tumor cell line is measured as a screen for anti-cancer activity. Cells are grown in 96 well plates and exposed to the test compound for 48 hours. Compounds are tested at a single concentration, which is 10^-5 M for most compounds. The reported endpoint is percent growth (GI% or GIPRCNT), where numbers from 0 - 100% represent growth inhibition, and numbers from -100% - 0 represent cell death. For example, a value of 40 represents 60% growth inhibition. A value of 0 means no net growth occurred over the course of the experiment. A value of -40 indicates 40% of cells at the beginning of the experiment died by the end of the experiment. A value of -100 means all cells are dead at the end of the experiment.
NCI-60 Human Tumor Cell Lines Screen was performed using the standard one-dose NCI protocol, which is described in more detail at https://dtp.cancer.gov/discovery_development/nci-60/default.htm.
Compounds with GIPRCNT values below 10 were considered active. Activity score was based on GIPRCNT using the following formula: […]
Score is 0 for GIPRCNT values of 100 or above, 50 for GIPRCNT values of 0, and 100 for GIPRCNT values of -100.
With `Cc1cccc(/C=C/C(=O)Nc2ncc(Cc3cccc(C)c3)s2)c1`, the growth is 31.1%.
The result for `O=S(=O)(NCCCNc1nccc(-c2[nH]c(-c3ccccc3)nc2-c2ccc(Cl)c(O)c2)n1)c1cccc2ccccc12` reads 26.5%; that for `O=C(NNc1nc2cc(F)ccc2n2c(CO)ccc12)c1cnccn1`, 13.6%; that for `COc1cccc2c1CN(C(=O)c1ccc(O)c(C(=O)N3Cc4ccc(OCCC[P+](c5ccccc5)(c5ccccc5)c5ccccc5)cc4C3)c1)C2`, 101%.
Consider `CC/C(=C/c1c(O)cccc1OC)c1ccc2c(OC)cccc2[o+]1`, for which the growth was 102%.
The result for `O=c1[nH]c(Sc2sc3ccc(Cl)cc3c2CBr)nc(=S)[nH]1` reads 39.8%.
The result for `COc1cc(-c2nc(SC(C)C)n(C(C)C)c(=O)c2C#N)ccc1OCc1ccccc1` reads 36.7%; that for `CC1(C)[C@@H](O)CC[C@]2(C)[C@H]3CC[C@@H]4[C@H]5[C@H](C(=O)/C=C\c6ccncc6)CC[C@]5(O)CC[C@@]4(C)[C@]3(C)CC[C@@H]12`, 71.5%.
The result for `O=C(CN1CCN(c2cc(=O)n(-c3ccccc3)c3ccccc23)CC1)Nc1ccc(F)cc1` reads 74.7%; that for `CNCc1cccc2c1OCCCCCCC(C)(O)CC(C)(C)S(=O)(=O)c1ccc(cc1)-c1cnc(N)c(n1)C(=O)N2` (stereo not given), 11.4%.
Turning to `CS(=O)(=O)Nc1cc(-c2ccc3ncc(C#N)c(NCc4ccccc4)c3c2)cnc1Cl`, the growth is 7.72% (active).
The result for `CCCn1cnc2c(c1=N)C(c1ccc(F)cc1)c1sc3c(C)cccc3c1O2` (stereo not given) reads 35.6%; that for `CC(=O)N1N=C(c2cccc(-n3cccc3)c2)CC1c1cccc(F)c1` (stereo not given), 95.2%.
The result for `N#Cc1cccc(NC(=O)c2cc(-c3ccc(F)cc3F)ccc2O)c1` reads 11.3%; that for `Brc1ccccc1/C=N/Nc1nc(N/N=C/c2ccccc2Br)nc(N2CCOCC2)n1`, 97.1%.
Regarding `CS(=O)(=O)c1ncc(-c2ccccc2)cn1`, the growth was 94.2%.
The result for `COc1ccc2c(c1)c(-c1cc(N)n3nc(-c4cn(C)c5ccc(OC)cc45)cc3n1)cn2C` reads 46.1%; that for `NC/C(=C/F)COc1ccc2nc(NCc3cccnc3)oc2c1`, 95.3%; that for `COc1cc(/C=C2\C(=O)Nc3cc(Cl)ccc32)ccc1OCc1ccc(F)cc1`, 110%.
`COc1cc(/C=C/C(=O)c2ccc(NC(=O)CSc3nnc(-c4ccc(-c5nc6ccc(Cl)cc6[nH]5)cc4)o3)cc2)cc(OC)c1OC`: the growth was 99.5%.
The result for `O=C(Cn1cc[n+](CC(=O)c2ccc(-c3ccccc3)cc2)c1)Nc1cccc2cccnc12` reads 88.1%.
The result for `Oc1cccc2ccc(-c3nnc(SCc4ccc(O)c5ncccc45)o3)nc12` reads 15.9%.
The result for `C=CCn1c(SCC(=O)Nc2ccc(C(=O)/C=C/c3ccc(Br)cc3)cc2)nnc1-c1c[nH]c2ccccc12` reads 73.5%.
For `CCc1cccc(NC(=O)CNc2cc(S(=O)(=O)N(C)C)cc(C)c2C)c1`, the growth was 85.2%.
On to `COc1ccc(-c2nc(C(Cl)Cl)nc3cc(-c4ccccc4)nn23)cc1`, for which the growth was -42.9% (active).
The result for `CCCCCc1ccc(S(=O)(=O)Nc2cccc(-c3csc(NC(=O)CNCCN(C)C)n3)c2)cc1` reads 84.8%; that for `CC1(C)CC[C@]23CC[C@]4(C)[C@H](CC[C@@H]5[C@@]6(C)CCCN(CO)C(C)(C)[C@@H]6CC[C@]54C)[C@H]2[C@H]1OC3`, 76.8%.
The result for `O=C1C(c2ccccc2)=C(N2CCc3ccccc32)OC1(Cl)Cl` reads 85%.
For the molecule `Cc1cc(C)c(N2C(=O)CC(Nc3ccc(Cl)cc3Cl)C2=O)c(C)c1` (stereo not given), the growth is 104%.
Take `Nc1ncc(-c2ccc(NS(=O)(=O)c3ccc(Cl)c(Cl)c3)cc2)[nH]1`: the growth is 92.5%.
The result for `O=C(CSc1nc2ccccc2c(=O)n1-c1ccccc1)Nc1ccc(-c2nc3ccc([N+](=O)[O-])cc3[nH]2)cc1` reads 93.4%.
In the case of `CCCCCc1ccc(S(=O)(=O)Nc2cc(-c3csc(NC(=O)CN4CCN(CCO)CC4)n3)ccc2OC)cc1`, the growth is 43.4%.
The result for `O=C(c1ccc(O)cc1)[C@@H]1CN[C@@]2(C(=O)Nc3ccccc32)[C@H]1c1ccc(F)cc1` reads 108%; that for `CCO/C=N/C1=C(C#N)C(c2ccc(Cl)cc2)c2sc3c(C)cccc3c2O1` (stereo not given), 26.9%.
The result for `C[C@@H](Nc1c(C#N)cnc2ccc(-c3cnc(Cl)c(NS(C)(=O)=O)c3)cc12)c1ccccc1` reads 4.78% (active); that for `Nc1nc(Nc2ccccc2SSc2ccccc2Nc2nc(N)nc(-c3cccc(Br)c3)n2)nc(-c2cccc(Br)c2)n1`, 1.19% (active).
`CCN(CC)c1ccc(NC2=C(Cl)C(=O)c3nc(C)ccc3C2=O)cc1`: the growth is 100%.
The result for `COc1cc(-c2nc3sccn3c2-c2ccnc(S(C)(=O)=O)n2)ccc1F` reads 94.2%.
For `Nc1nc(N)c2c(n1)NC(c1ccc(Cl)cc1)CC(c1ccc(Nc3nc(NCCO)nc(N4CCOCC4)n3)cc1)=N2` (stereo not given), the growth was 86.3%.
The result for `C#CC(=O)N(c1ccc(OC)cc1OC)C(C(=O)NCC(=O)OCC)c1cccs1` (stereo not given) reads 94.4%.
